As usually defined, the AC50 is the midpoint of the concentration-response curve, whichever way the signal moves.

Values joined by “and” are separate entries in the source; they are usually repeats but may differ in a detail not shown here. Identical values can stand only once. Screen size: about 16,000 compounds; about 5,700 (36%) were called active. About 24% were inconclusive and are not listed. Some of the results follow. Values without a mark were called inactive. The call rests on the fitted dose curve; in most records, active means well fitted curve in the direction sought with a large enough effect; inconclusive means small, poorly fitted or top-dose-only effect, or effect the other way; inactive means no such curve, though single readings can be large or run the other way.
On the % scale 0 is the no-effect control and ±100 the full control effect.

In the test the target is Cytochrome P450 1A2 (Homo sapiens) (UniProt P05177). Briefly: Cytochrome panel assay with activity outcomes. The note with it: recombinant CYP, pro-luciferin dealkylation, luminescence, p450-cyp1a2; series mostly up to 57.1 µM; activity, negative = inhibition: at the top concentration.
Chain of Cytochrome P450 1A2 (Homo sapiens) (P05177 whole entry, looked up): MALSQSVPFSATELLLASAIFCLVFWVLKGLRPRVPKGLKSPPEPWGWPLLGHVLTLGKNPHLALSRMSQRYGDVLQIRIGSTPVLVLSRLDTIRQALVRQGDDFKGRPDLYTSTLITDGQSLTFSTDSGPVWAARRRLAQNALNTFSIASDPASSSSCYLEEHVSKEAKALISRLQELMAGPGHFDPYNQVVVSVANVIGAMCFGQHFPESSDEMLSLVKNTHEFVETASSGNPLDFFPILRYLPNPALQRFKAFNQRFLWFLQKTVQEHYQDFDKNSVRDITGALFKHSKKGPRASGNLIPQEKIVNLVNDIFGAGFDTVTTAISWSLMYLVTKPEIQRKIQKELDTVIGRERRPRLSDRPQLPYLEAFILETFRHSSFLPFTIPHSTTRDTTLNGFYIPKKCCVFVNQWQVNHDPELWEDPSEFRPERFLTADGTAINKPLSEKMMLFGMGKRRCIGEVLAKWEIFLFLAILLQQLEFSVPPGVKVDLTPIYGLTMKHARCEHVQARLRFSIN
As to `CCCC(=O)Nc1ccc2nc(SCC(=O)Nc3ccc(N4CCOCC4)c(Cl)c3)sc2c1`, the “activity, negative = inhibition” value is -10.2%. Still for that read-out and setting: for `CC(C)=CCc1c(C)nc2ccccc2c1C(=O)O` the value was -22.6%. `O=C(/C=C\c1ccc(O)c(O)c1)OCCc1ccccc1`: the AC50 is 1000 nM (active). For the compound `O=C(O)[C@@H](O)[C@@H](O)[C@@H](O)[C@@H](O)C(=O)O` (tested in a mixture with another compound), the activity, negative = inhibition is -1.46% [at 25.6 µM]. `O=C1c2ccccc2N[C@H](c2cc(Cl)cc(Cl)c2O)N1CCc1ccccn1`: the activity, negative = inhibition was 5.81% [at 2.29 µM].

For `CS(=O)(=O)N1CCC2(CC1)CN(C(c1ccccc1)c1ccccc1)C2`, the “activity, negative = inhibition” value was -1.89%. In the case of `COc1ccc(NC(=O)N2CCC3(CC2)CCN(C(=O)c2cccc(F)c2)CC3)cc1`, the “activity, negative = inhibition” value was -14.4%. As to `Cc1c(NC(=O)CN2CCN(c3ccccc3)CC2)c(=O)n(-c2ccccc2)n1C`, the “activity, negative = inhibition” value is 0.0126%. On the same count and under the same terms, the same measure for `COc1cc(/C=C(/NC(=O)c2ccccc2)C(=O)Nc2ccccc2)c([N+](=O)[O-])cc1OC`: -9.31%.

For `Cc1ccc(NCCC(=O)c2ccc(Cl)cc2)cc1C`, the AC50 is 631 nM (active).

As to `CC(=O)C=NCC(=O)O`, the activity, negative = inhibition was 0.0576% [at 11.4 µM]. As to `COc1ccc(OCCn2c(C)c(/C=N/n3cnnc3)c3ccccc32)cc1`, the concentration at half-maximal activity (AC50) was 398 nM (active).

Consider `CC(C)(C)CC(C)(C)c1ccc(OCOCCOCCO)c(Cc2cc(C(C)(C)CC(C)(C)C)cc(Cc3cc(C(C)(C)CC(C)(C)C)ccc3OCOCCOCCO)c2OCOCCOCCO)c1`, for which the activity, negative = inhibition is -3.71% [at 25.6 µM]. Still for that read-out and setting: for `C#CCCCO/N=C1/C[C@@H](O)[C@@H](O)[C@@H]2[C@@H]3C(=O)N(C4CCCCC4)C(=O)[C@H]3CC[C@H]12` the value was 7.63% [at 11.4 µM]; for `COC(=O)C/C=C\[C@@H](C)[C@@H](/C=N\O[C@@H](C)c1cn([C@H]2COC[C@H]2O)nn1)NS(=O)(=O)c1ccc(C)cc1`, -5.92% [at 11.4 µM]. For `C#C[C@H](N)CCC(=O)O`, the “activity, negative = inhibition” value was -0.402%. The same measure, in the same setting: for `Cc1ccc(NC(=O)/C(=C\c2ccc([N+](=O)[O-])cc2)NC(=O)c2ccccc2)cc1` the value was -11%; for `CC(C)NC(=O)N1CC[C@@]2(CCCN(C(=O)c3cccn3C)C2)C1`, 1.6%. As to `CCOc1c2ccc(C(=O)NC3CCCc4ccccc43)cc2nn1C` (configuration not stated), the half-maximal activity concentration (AC50) was 10000 nM (active). The same measure, in the same setting: the same measure for `CCCn1nc2cc(C(=O)NCc3ccc(C)cc3)ccc2c1OC`: 14100 nM (active). On to `C[N+](C)(C)CC[N+]1(C)Cc2c(Cl)c(Cl)c(Cl)c(Cl)c2C1`, for which the “activity, negative = inhibition” value is -15.9%. With `Cc1cc(C)nc(SCCc2cccc[n+]2C)n1`, the activity, negative = inhibition is -18.6% [at 2.29 µM]. Still for that read-out and setting: the same measure for `CCCNC(=O)OC[C@@H]1O[C@H](CCON=C(C)C)C=C[C@@H]1Oc1ccc(OC)cc1`: -2.59% [at 11.4 µM]. Take `Cc1ccc(-c2cc(C(=O)NN=C3CCCC3)c3ccccc3n2)cc1`: the AC50 is 15800 nM (active). In the case of `O=C1CCC(c2ccccc2)=NN1c1nc2ccccc2s1`, the concentration at half-maximal activity (AC50) is 398 nM (active).

For the compound `O=C(NC1CCCC1)c1cnn2c(C(F)(F)F)cc(-c3ccco3)nc12`, the AC50 was 2240 nM (active). On to `Clc1ccccc1-c1nc(-c2ccncc2)no1`, for which the AC50 was 79.4 nM (active). Same read-out and setting: the same measure for `CCCc1cc(=O)oc2c(CN3CCOCC3)c(O)ccc12`: 14100 nM (active). For `COC(=O)N1CCC[C@@]2(CCN(c3ncccn3)C2)C1`, the “activity, negative = inhibition” value was -5.87%. In the case of `O=C(Nc1nccs1)c1sc2cc(Cl)ccc2c1Cl`, the concentration at half-maximal activity (AC50) is 112 nM (active).

As for `CCn1c(C)cc(/C=C2\NC(=O)N(Cc3ccc(Cl)cc3)C2=O)c1C`, the AC50 was 355 nM (active). Take `O=C(Cn1cnc([N+](=O)[O-])n1)N/N=C/c1ccccc1O`: the half-maximal activity concentration (AC50) was 4470 nM (active). `Cc1ccc(/C=N\NC(=O)c2cc(OCC(F)(F)F)ccc2OCC(F)(F)F)cc1`: the “activity, negative = inhibition” value was -18.2%.

In the case of `Cc1ccccc1-n1ncc2c(SCC(=O)N3c4ccccc4CC3C)ncnc21` (configuration not stated), the “activity, negative = inhibition” value is -27.5%. In the case of `CCNC(=S)N1CC(C)OC(C)C1` (configuration not stated), the “activity, negative = inhibition” value is -21.6%. `Cn1cc(-c2nnc(-c3ccccc3)o2)c2ccccc21`: the half-maximal activity concentration (AC50) is 2000 nM (active). On to `O=C(Nc1cnc2ccccc2c1)c1cccc(-n2cnnn2)c1`, for which the concentration at half-maximal activity (AC50) was 12600 nM (active). As to `O=C(NCCCN1CCOCC1)C1COc2ccccc2O1` (configuration not stated), the “activity, negative = inhibition” value was 5.54%. The same measure, in the same setting: for `COc1cccc(N2CCN(C(=S)Nc3cccc(C)c3)CC2)c1` the value was -14.1%. Regarding `COc1cc2nc(N(C)CCCNC(=O)[C@@H]3CCCO3)nc(N)c2cc1OC`, the “activity, negative = inhibition” value was -14% [at 25.6 µM].

In the case of `COc1ccc(/C=N/OCc2nc3c4c(ncn3n2)Oc2ccc3ccccc3c2C4c2ccccc2)cc1` (configuration not stated), the “activity, negative = inhibition” value is -15%. For the compound `Cc1cc(C)nc(SCc2nnc(SCC(N)=O)n2Cc2ccco2)n1`, the “activity, negative = inhibition” value is -2.93%. Take `O=C(O)c1cc(S(=O)(=O)N2CCCCC2)ccc1F`: the “activity, negative = inhibition” value was 14.6%. Still for that read-out and setting: the same measure for `COc1ccc(C2/C(=C(/O)c3ccc4c(c3)CC(C)O4)C(=O)C(=O)N2CCN2CCOCC2)cc1` (configuration not stated): -15.1%. Turning to `CCOC(=O)c1cccc(NC(=O)COc2ccc([N+](=O)[O-])cc2)c1`, the AC50 was 12600 nM (active).

Take `O=S(=O)(NC1CCN(Cc2ccccc2)CC1)c1cccc2cccnc12`: the “activity, negative = inhibition” value is -20.6%. On to `CCNc1ncc2nc(CCc3ccccc3)c(=O)n(C3CC3)c2n1`, for which the concentration at half-maximal activity (AC50) is 3160 nM (active). Regarding `CC(C)C(=O)Nc1ccc(C(=O)NNC(=O)CCCOc2ccc(Cl)cc2Cl)cc1`, the “activity, negative = inhibition” value is -24%. Turning to `COc1ccccc1-c1cncnc1-n1ccnc1`, the AC50 is 12600 nM (active). As for `COC(=O)C/C=C\[C@@H](C)[C@@H](/C=N\O[C@@H](C)c1cn([C@H](CO)Cc2ccccc2)nn1)NS(=O)(=O)c1ccc(C)cc1`, the activity, negative = inhibition is -0.854% [at 11.4 µM] and -7.61% [at 11.4 µM]. Consider `COc1cc2c3c(c1OC)C1(C=CC(=O)C=C1)CC3N(C(=O)c1ccccc1)CC2` (configuration not stated), for which the “activity, negative = inhibition” value was -2.36%. Same read-out and setting: the same measure for `O=C(c1cccc(C(F)(F)F)c1)N1CCC(O)(CS(=O)(=O)Cc2ccccc2)CC1`: 6.59%; for `CN[C@]1(C)[C@@H]2CC[C@@H](C2)C1(C)C`: -2.74%; for `NNC(=O)c1ccc[n+](CCc2ccccc2)c1`: -20.6% [at 11.4 µM]. As to `COc1ccc(CC(=O)N2CCN(c3ccc(C4=NNC(=O)CC4C)cc3)CC2)cc1` (configuration not stated), the “activity, negative = inhibition” value was 3.77%. With `O=C(Nc1nnc(CCS(=O)(=O)c2ccc(Br)cc2)s1)c1ccc([N+](=O)[O-])cc1`, the “activity, negative = inhibition” value was 0.122%. With `CCOc1c2ccc(C(=O)NCc3ccc(OC(F)(F)F)cc3)cc2nn1C`, the AC50 is 2820 nM (active).

As to `c1cncc(-c2cncnc2-n2ccnc2)c1`, the concentration at half-maximal activity (AC50) was 20000 nM (active). Still for that read-out and setting: for `COc1cccc(-c2cncnc2-n2ccnc2)c1` the value was 100 nM (active); for `N#Cc1cccc(-c2cncnc2-n2ccnc2)c1`, 15800 nM (active). `CCC1NC(=S)N(C2CCCCC2)C1=O` (configuration not stated): the “activity, negative = inhibition” value was -4.86%. Regarding `CN(C)CCCNC(=O)CCc1nc2ccccc2c(=O)[nH]1`, the “activity, negative = inhibition” value was -6.97%. For the compound `COc1ccc(S(=O)(=O)Nc2ccc(S(=O)(=O)N3CCCCC3)cc2)cc1C`, the “activity, negative = inhibition” value was -7.68%. Take `Nc1ccn([C@@H]2O[C@H](COC(=O)C34CC5CC(CC(C5)C3)C4)[C@@H](O)[C@@H]2O)c(=O)n1`: the activity, negative = inhibition was -18.7% [at 2.29 µM]. Regarding `N=C(N)SCc1nc2ccccc2c(=O)n1-c1ccccc1Cl`, the AC50 is 1260 nM (active).

On to `FC(F)(F)c1ccc(N2CCOCC2)c(Nc2nc3ccccc3n3cnnc23)c1`, for which the AC50 was 6310 nM (active).

For the compound `COc1ccccc1CCn1c(=O)c(-c2cccc(F)c2)nc2cncnc21`, the concentration at half-maximal activity (AC50) is 1580 nM (active). As for `Cc1noc(C)c1-c1cncnc1N1CCN(C)CC1`, the “activity, negative = inhibition” value is -14.7%. The same measure, in the same setting: for `CCCc1cc(=O)oc2cc(OCc3cc(OC)c(OC)c(OC)c3)c(Cl)cc12` the value was -5.56%. With `COc1ccc(CCN(C)CCc2ccc(OC)c(OC)c2)cc1OC`, the “activity, negative = inhibition” value was -18.9%. As for `CN(C)CC(O)COc1ccc(C(C)(C)c2ccc(OCC(O)CN(C)C)cc2)cc1` (configuration not stated), the “activity, negative = inhibition” value is -5.06%. For the compound `CCOC(=O)CCN1C(=O)[C@H]2[C@H]3[C@H](O)[C@H](O)C/C(=N/OC/C=C(\C)CCC=C(C)C)[C@@H]3CC[C@@H]2C1=O`, the activity, negative = inhibition was -2.33% [at 11.4 µM].

Turning to `Cc1ccc(/S(C)=N/S(=O)(=O)c2ccc(C)cc2)cc1` (configuration not stated), the “activity, negative = inhibition” value was -16.1%. On the same count and under the same terms, the same measure for `CC(C)CN(CC(C)C)C1=N/C(=C\c2ccco2)C(=O)N1c1ccccc1`: -23.4%.

Regarding `COc1ccccc1CCn1c(=O)c(-c2cc(F)cc(F)c2)nc2cncnc21`, the AC50 was 1580 nM (active).

As to `c1cncc(CNc2ncncc2-c2cccnc2)c1`, the AC50 was 5010 nM (active). On the same count and under the same terms, for `CCS(=O)(=O)c1ccc2oc(Nc3cc(C)cc(C)c3)nc2c1` the value was 5010 nM (active); for `O=c1cnc2cnc(Nc3ccccc3)nc2n1C1CC1`, 631 nM (active). Still for that read-out and setting: for `Cc1cc(C)n2nc(SCc3cc(=O)oc4ccc5ccccc5c34)nc2n1` the value was 5620 nM (active). Take `COc1ccc(C=Nc2c(O)ccc3ccccc23)cc1OC`: the AC50 is 251 nM (active).

On to `COc1cc(C(=O)Nc2cc(C(F)(F)F)ccc2Cl)cc(OC)c1OC`, for which the half-maximal activity concentration (AC50) was 5010 nM (active). Turning to `CCCC(=O)N1CCN(c2ccc(NC(=O)c3ccc(OCC)c([N+](=O)[O-])c3)cc2)CC1`, the “activity, negative = inhibition” value is -8.1%.

Consider `CCC(=O)N(Cc1ccco1)c1nc(-c2ccccc2)cs1`, for which the AC50 was 1260 nM (active). Turning to `Cc1c(NC(=O)NC(C)N2C(=O)C3C4C=CC(C4)C3C2=O)c(=O)n(-c2ccccc2)n1C` (configuration not stated), the “activity, negative = inhibition” value is -7.99%.

With `C[C@@H]1OC2C3=C(C(=O)[C@H]4O[C@@H]4[C@H]3O)[C@@H]1[C@H]1[C@H](C)OC=C3[C@H](O)[C@H]4O[C@H]4/C(=N\OCc4ccccc4)[C@@]321`, the activity, negative = inhibition is -13.5% [at 11.4 µM].

With `CN(C)CC(O)COc1cccc(OCC(O)CN(C)C)c1` (configuration not stated), the “activity, negative = inhibition” value is -1.71%. As for `CCOc1c2ccc(C(=O)NCCCCc3ccccc3)cc2nn1C`, the AC50 was 2510 nM (active).

On to `Cc1cc(C)c(S(=O)(=O)N2CCCCC2)c(C)c1N(C)S(=O)(=O)c1ccccc1`, for which the “activity, negative = inhibition” value was 8.05%. On the same count and under the same terms, for `OCCCSCCO` the value was -19.1% [at 2.29 µM].

Regarding `O=c1cnc2cnc(N3CCNCC3)nc2n1Cc1ccc(F)cc1`, the AC50 is 15800 nM (active). Regarding `Cc1ccc2cc(C(=O)O)c(C)nc2c1`, the “activity, negative = inhibition” value is -6.36%. With `C/C(CCN1CCc2nc(-c3ccccc3)c(-c3ccccc3)cc2C1)=N\OC[C@@H](O)COCc1ccco1`, the activity, negative = inhibition was -6.41% [at 11.4 µM].
